According to the supplement of paper PMC11732987, “Enantioselective OTUD7B fragment discovery through chemoproteomics screening and high-throughput optimisation” (Communications Chemistry, 2025):

Columns and labels:
Assay in all cases: log2 ratio of Biotin-Ahx-Ub-VS probe labelling (fragment/DMSO); higher = less target engagement (more negative = stronger competition), active = hit call of the paper (q ≤ 0.05, log2 ratio ≤ -1)
Conditions in all cases: compound concentration: 200 uM; treatment time: 3 h
USP16 = USP16 (UniProt Q9Y5T5)
Sequence of USP16 (Q9Y5T5 whole entry, looked up, the tested form may be a part): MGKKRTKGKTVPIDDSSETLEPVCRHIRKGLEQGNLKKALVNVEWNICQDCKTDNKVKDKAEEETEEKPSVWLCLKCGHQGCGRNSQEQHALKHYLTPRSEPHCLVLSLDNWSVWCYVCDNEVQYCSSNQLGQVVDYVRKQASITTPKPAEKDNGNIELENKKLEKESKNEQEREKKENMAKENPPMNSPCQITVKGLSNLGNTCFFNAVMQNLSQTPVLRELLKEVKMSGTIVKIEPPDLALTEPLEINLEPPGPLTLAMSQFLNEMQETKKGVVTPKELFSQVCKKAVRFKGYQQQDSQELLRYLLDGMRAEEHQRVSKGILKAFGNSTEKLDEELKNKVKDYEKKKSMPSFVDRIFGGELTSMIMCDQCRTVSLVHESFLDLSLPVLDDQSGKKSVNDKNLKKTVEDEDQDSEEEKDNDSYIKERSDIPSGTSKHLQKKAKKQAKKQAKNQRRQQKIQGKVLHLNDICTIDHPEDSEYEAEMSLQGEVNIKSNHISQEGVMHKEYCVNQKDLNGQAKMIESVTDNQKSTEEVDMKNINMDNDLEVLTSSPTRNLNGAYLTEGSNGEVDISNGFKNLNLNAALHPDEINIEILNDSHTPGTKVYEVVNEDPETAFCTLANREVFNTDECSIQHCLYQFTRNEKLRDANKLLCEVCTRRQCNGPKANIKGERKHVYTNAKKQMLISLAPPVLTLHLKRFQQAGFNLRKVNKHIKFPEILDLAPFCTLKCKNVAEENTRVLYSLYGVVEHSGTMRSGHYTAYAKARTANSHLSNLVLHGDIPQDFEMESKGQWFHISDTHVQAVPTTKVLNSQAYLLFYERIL
Summary of the method: (§1)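 HEK293T lysate in Tris/CHAPS/IGEPAL buffer with protease inhibitors (495 µg per sample) was given fragment at 200 µM or vehicle for 3 h, in triplicate. It then received Biotin-Ahx-Ub-VS at 0.5 µM final for 1 h. Labelled DUBs were NeutrAvidin-enriched, digested with LysC and trypsin, and run by diaPASEF LC-MS/MS. Values are average log2 fragment/vehicle ratios by unpaired t-test on global-median-normalised Spectronaut quantities of proteins with ≥2 unique peptides.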

USP19 = molecular target: T1, USP19 (UniProt O94966)
T1 sequence (whole entry): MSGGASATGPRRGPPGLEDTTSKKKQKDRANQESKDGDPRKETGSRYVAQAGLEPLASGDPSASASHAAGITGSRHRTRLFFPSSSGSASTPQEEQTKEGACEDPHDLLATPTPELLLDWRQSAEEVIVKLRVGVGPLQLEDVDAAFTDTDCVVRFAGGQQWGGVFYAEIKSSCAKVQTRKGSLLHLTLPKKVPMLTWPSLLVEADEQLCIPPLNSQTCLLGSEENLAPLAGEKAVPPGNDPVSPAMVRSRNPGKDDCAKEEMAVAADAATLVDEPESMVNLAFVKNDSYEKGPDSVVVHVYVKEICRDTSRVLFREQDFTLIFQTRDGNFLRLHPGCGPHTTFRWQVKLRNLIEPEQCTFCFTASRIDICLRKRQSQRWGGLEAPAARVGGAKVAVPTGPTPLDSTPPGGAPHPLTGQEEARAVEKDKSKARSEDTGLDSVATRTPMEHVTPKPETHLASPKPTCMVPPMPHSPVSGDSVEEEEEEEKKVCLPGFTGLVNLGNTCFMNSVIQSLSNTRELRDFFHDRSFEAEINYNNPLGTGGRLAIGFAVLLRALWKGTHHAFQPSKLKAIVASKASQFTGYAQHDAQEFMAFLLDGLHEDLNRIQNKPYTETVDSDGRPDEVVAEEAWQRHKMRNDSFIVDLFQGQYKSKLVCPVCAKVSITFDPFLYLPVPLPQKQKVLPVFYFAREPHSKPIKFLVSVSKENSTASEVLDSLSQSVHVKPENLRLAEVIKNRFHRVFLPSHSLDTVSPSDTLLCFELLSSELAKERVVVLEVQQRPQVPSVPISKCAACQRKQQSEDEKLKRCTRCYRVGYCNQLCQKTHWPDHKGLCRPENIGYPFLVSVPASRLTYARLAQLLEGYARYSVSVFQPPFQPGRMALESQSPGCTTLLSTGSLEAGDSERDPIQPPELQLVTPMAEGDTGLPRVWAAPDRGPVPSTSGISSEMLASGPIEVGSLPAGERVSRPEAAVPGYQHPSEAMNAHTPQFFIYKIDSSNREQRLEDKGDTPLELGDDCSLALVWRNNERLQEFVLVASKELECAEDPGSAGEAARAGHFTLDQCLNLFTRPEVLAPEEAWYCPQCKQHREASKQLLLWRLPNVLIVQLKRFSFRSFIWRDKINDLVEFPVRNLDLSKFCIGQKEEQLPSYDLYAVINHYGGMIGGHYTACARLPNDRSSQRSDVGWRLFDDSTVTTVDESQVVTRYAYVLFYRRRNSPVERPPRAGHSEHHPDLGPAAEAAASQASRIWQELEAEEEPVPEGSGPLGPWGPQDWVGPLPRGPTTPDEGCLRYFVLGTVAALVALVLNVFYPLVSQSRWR
Summary of the method: as §1

USP24 = USP24 (UniProt Q9UPU5)
Sequence of USP24 (Q9UPU5 whole entry): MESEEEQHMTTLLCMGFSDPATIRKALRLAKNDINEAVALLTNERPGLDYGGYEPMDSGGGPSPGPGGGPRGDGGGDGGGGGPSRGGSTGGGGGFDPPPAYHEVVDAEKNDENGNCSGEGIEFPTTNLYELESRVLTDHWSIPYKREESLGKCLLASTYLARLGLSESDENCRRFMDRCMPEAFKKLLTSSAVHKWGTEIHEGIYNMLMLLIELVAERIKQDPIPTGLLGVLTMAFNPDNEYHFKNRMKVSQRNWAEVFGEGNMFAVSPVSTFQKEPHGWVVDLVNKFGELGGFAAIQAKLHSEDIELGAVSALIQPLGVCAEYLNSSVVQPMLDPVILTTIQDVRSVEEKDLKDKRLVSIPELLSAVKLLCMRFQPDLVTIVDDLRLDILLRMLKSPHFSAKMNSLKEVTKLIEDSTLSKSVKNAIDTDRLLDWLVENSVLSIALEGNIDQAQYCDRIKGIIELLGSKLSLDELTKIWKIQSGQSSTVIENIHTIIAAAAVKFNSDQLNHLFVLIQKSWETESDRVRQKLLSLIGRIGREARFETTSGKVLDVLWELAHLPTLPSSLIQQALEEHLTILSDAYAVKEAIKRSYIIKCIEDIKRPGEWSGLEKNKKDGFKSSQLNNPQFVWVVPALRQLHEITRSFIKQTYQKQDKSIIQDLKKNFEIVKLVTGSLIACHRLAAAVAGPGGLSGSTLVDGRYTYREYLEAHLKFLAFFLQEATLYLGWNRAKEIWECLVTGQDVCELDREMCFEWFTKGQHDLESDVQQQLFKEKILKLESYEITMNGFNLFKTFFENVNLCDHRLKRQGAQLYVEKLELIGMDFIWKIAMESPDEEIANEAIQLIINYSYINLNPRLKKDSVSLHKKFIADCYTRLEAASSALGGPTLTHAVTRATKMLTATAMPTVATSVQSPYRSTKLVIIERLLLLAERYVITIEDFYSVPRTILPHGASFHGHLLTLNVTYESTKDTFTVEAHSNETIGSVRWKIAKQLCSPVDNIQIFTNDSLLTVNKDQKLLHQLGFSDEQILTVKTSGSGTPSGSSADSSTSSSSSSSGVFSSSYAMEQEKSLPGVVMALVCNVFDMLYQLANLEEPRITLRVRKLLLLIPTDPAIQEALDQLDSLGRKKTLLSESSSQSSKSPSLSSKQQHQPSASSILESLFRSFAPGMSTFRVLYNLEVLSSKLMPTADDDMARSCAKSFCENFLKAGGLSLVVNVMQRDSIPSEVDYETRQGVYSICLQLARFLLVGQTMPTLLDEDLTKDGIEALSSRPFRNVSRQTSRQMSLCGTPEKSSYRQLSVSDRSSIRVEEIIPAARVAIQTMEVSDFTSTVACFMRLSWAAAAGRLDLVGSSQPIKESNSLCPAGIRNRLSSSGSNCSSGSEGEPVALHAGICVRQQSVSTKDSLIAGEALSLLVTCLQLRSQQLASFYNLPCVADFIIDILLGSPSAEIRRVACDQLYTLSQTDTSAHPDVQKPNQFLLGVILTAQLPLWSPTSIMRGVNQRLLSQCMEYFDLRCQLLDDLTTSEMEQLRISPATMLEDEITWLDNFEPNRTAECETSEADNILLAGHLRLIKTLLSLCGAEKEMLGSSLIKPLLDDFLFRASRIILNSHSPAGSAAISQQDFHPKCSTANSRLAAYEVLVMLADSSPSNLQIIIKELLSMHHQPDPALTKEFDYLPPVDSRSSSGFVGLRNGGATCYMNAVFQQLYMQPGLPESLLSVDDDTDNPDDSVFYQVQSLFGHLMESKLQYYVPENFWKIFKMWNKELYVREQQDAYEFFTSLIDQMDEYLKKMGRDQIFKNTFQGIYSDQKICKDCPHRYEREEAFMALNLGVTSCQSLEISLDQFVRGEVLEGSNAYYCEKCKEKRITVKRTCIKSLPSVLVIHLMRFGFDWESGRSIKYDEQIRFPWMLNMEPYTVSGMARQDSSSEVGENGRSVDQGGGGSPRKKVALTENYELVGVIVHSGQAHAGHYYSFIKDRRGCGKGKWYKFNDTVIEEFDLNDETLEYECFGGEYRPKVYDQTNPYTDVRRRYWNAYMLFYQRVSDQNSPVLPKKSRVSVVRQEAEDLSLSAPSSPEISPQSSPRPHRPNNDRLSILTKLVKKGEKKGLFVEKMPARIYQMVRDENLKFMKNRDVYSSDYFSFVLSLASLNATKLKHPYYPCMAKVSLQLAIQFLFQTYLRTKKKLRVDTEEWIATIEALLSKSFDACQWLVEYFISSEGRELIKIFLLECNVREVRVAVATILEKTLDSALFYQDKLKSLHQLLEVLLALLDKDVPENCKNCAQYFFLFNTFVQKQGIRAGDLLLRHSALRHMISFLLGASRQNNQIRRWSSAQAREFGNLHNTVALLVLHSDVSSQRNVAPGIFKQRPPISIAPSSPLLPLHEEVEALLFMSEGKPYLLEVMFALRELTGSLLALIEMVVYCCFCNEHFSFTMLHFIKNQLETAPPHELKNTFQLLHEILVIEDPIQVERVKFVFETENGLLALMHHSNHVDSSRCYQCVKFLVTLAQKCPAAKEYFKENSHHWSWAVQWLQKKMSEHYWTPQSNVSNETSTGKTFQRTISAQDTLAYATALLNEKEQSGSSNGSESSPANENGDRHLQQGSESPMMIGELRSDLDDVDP
Summary of the method: as §1

USP25 = molecular target: T2, USP25 (UniProt Q9UHP3)
T2 sequence (whole entry): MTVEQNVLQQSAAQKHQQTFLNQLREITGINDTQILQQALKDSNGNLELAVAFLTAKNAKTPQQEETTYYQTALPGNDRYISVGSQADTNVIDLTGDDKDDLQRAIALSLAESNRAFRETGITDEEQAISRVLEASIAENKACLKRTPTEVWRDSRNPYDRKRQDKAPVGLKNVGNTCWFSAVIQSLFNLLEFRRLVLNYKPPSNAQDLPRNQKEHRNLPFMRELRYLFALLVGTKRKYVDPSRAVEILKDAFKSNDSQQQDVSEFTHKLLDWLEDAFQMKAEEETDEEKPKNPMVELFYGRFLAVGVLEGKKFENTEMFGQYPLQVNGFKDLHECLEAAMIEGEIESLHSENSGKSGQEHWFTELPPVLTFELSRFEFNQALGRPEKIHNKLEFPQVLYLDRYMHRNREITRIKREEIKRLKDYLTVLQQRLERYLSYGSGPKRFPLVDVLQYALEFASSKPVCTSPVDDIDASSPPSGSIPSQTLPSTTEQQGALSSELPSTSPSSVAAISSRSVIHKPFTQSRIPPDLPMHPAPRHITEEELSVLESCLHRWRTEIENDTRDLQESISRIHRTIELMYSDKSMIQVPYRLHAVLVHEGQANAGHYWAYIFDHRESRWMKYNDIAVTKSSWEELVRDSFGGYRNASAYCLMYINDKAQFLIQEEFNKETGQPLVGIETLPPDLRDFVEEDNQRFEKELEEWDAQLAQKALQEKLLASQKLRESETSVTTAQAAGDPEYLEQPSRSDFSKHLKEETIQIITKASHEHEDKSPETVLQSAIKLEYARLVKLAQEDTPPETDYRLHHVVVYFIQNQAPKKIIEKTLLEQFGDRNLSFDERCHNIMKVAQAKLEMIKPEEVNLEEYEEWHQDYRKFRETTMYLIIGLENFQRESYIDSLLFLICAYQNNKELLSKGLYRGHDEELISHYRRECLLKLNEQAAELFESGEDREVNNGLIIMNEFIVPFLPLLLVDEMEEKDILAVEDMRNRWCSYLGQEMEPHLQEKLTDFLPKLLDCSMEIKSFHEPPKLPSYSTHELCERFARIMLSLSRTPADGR
Summary of the method: as §1

USP28 = molecular target: T3, USP28 (UniProt Q96RU2)
T3 sequence (whole entry): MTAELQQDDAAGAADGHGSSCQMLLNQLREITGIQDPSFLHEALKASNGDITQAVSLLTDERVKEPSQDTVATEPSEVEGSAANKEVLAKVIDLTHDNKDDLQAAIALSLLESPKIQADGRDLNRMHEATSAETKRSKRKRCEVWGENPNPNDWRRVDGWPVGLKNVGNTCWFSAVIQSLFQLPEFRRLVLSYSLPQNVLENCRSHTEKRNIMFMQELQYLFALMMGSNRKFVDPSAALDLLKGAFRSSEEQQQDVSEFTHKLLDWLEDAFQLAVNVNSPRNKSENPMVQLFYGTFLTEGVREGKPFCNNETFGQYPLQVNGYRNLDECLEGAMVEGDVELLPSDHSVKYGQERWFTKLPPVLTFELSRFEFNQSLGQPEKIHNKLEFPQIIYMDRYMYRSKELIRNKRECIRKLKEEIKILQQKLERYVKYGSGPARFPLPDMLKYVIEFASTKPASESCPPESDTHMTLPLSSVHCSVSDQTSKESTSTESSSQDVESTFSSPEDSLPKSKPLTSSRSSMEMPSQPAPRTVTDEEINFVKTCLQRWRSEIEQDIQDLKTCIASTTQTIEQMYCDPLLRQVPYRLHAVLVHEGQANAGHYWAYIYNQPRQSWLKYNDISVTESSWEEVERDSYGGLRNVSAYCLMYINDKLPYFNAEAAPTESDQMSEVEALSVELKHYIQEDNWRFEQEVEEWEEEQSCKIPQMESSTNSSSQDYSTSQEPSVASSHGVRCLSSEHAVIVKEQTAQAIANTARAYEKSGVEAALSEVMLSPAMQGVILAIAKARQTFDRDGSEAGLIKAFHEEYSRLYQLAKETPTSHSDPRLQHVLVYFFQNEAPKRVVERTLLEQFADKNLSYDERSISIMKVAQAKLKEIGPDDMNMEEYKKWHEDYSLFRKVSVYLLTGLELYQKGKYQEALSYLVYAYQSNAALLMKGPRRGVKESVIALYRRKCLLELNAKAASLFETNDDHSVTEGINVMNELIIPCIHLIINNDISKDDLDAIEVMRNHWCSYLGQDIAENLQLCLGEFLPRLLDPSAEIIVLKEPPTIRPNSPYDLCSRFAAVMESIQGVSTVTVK
Summary of the method: as §1

Measured: log2 ratio of Biotin-Ahx-Ub-VS probe labelling

NC(=O)C(Cc1ccccc1)NC(=O)CCl (stereo not given)
inactive: USP16 0.0723 | USP19 -0.0793 | USP24 -0.0605 | USP25 -0.291 | USP28 -0.39
